Assay results from PubChem BioAssay AID1159580 (chemical genetic matrix, 2015).
“And” between values parts separate entries of the source, which are not always exact repeats. Equal values may be shown once. Hit rate of the full screen: of about 5,500 compounds, about 2,000 (36%) were called active. Roughly 18% stayed inconclusive and do not appear here. Cut-off read from the data, not from the text of the source: active = normalized growth mostly below about 0.91 (no sharp cut-off); inconclusive = no clear call, values can overlap the other calls; inactive = mostly above about 0.92. The list shows a part of the results.

Assay: chemical genetic growth profiling, strain panel (AID 1159580);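 note: tested at 20 µM; growth read once vehicle control cultures reached saturation at 30 °C; 1 = growth at the plate median or of vehicle wells; lower values mean less growth of the strain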
Conditions: S. cerevisiae deletion strains, growth OD

Measured: normalized growth

O=C(O)C(O)C(O)C(=O)O (configuration not stated)
inactive: locus YAL013W, strain DEP1, active compounds read low 0.974 | locus YAL021C, strain ccr4, active compounds read low 1 | locus YAL026C, strain drs2, active compounds read low 0.999 | locus YAL030W, strain snc1, active compounds read low 1 | locus YBL061C, strain skt5, active compounds read low 0.989 | locus YBR009C, strain hhf1, active compounds read low 0.99 | locus YBR021W, strain FUR4, active compounds read low 1.02 | locus YBR023C, strain chs3, active compounds read low 0.989 | locus YBR171W, strain sec66, active compounds read low 0.986 | locus YBR229C, strain ROT2, active compounds read low 0.952 | locus YBR231C, strain swc5, active compounds read low 0.996 | locus YBR279W, strain paf1, active compounds read low 0.985 | locus YCL011C, strain gbp2, active compounds read low 0.988 | locus YCL016C, strain dcc1, active compounds read low 0.994 | locus YCL029C, strain bik1, active compounds read low 0.985 | locus YCL061C, strain MRC1, active compounds read low 0.997 | locus YCL069W, strain vba3, active compounds read low 0.982 | locus YCR088W, strain abp1, active compounds read low 0.992 | locus YDL005C, strain med2, active compounds read low 0.984 | locus YDL035C, strain GPR1, active compounds read low 0.996 | locus YDL040C, strain nat1, active compounds read low 1.01 | locus YDL074C, strain BRE1, active compounds read low 0.976 | locus YDL101C, strain DUN1, active compounds read low 0.958 | locus YDL134C, strain PPH21, active compounds read low 0.986 | locus YDL185W, strain tfp1, active compounds read low 0.966 | locus YDL192W, strain arf1, active compounds read low 0.985 | locus YDR001C, strain nth1, active compounds read low 0.996 | locus YDR069C, strain doa4, active compounds read low 0.99 | locus YDR101C, strain arx1, active compounds read low 0.994 | locus YDR137W, strain rgp1, active compounds read low 0.984 | locus YDR150W, strain NUM1, active compounds read low 0.979 | locus YDR159W, strain sac3, active compounds read low 0.975 | locus YDR162C, strain NBP2, active compounds read low 0.95 | locus YDR195W, strain ref2 0.978 | locus YDR297W, strain sur2, active compounds read low 0.99 | locus YDR318W, strain mcm21, active compounds read low 0.999 | locus YDR334W, strain swr1, active compounds read low 0.992 | locus YDR335W, strain msn5, active compounds read low 0.992 | locus YDR388W, active compounds read low 0.99 | locus YDR392W, strain spt3, active compounds read low 1 | locus YDR502C, strain sam2, active compounds read low 0.991 | locus YEL003W, strain gim4, active compounds read low 0.998 | locus YEL037C, strain rad23, active compounds read low 1 | locus YEL061C, strain CIN8 (second series), active compounds read low 1 | locus YEL061C, strain CIN8, active compounds read low 0.984 | locus YER015W, strain faa2, active compounds read low 0.992 | locus YER016W, strain bim1, active compounds read low 1 | locus YER110C, active compounds read low 0.982 | locus YER111C, strain swi4, active compounds read low 0.988 | locus YER155C, strain BEM2 (second series), active compounds read low 0.991 | locus YER155C, strain BEM2, active compounds read low 0.992 | locus YER167W, strain BCK2, active compounds read low 0.989 | locus YFR010W, strain ubp6, active compounds read low 1 | locus YGL078C, strain dbp3, active compounds read low 0.99 | locus YGL086W, strain mad1, active compounds read low 1 | locus YGL167C, strain pmr1, active compounds read low 1.02 | locus YGL173C, strain kem1, active compounds read low 0.974 | locus YGL227W, strain vid30, active compounds read low 0.997 | locus YGL240W, strain doc1, active compounds read low 0.991 | locus YGL248W, strain PDE1, active compounds read low 0.98 | locus YGL253W, strain hxk2, active compounds read low 0.994 | locus YGR078C, strain PAC10, active compounds read low 0.99 | locus YGR135W, strain pre9, active compounds read low 0.978 | locus YGR229C, strain SMI1, active compounds read low 0.995 | locus YGR252W, strain gcn5, active compounds read low 1.03 | locus YHR013C, strain ard1, active compounds read low 0.987 | locus YHR027C, strain rpn1, active compounds read low 0.987 | locus YHR030C, strain SLT2, active compounds read low 0.997 and 0.963 | locus YHR079C, strain IRE1 (second series), active compounds read low 0.996 | locus YHR079C, strain IRE1, active compounds read low 0.976 | locus YHR094C, strain hxt1, active compounds read low 0.987 | locus YHR129C, strain ARP1, active compounds read low 0.993 | locus YHR142W, strain chs7, active compounds read low 0.983 | locus YHR200W, strain rpn10, active compounds read low 0.99 | locus YIL066C, strain RNR3, active compounds read low 0.996 | locus YIL073C, strain SPO22, active compounds read low 1.01 | locus YIL125W, strain kgd1, active compounds read low 0.995 | locus YIR030C, strain dcg1, active compounds read low 0.989 | locus YJL092W, strain hpr5, active compounds read low 1 | locus YJL095W, strain BCK1 (second series), active compounds read low 1 | locus YJL095W, strain BCK1, active compounds read low 1 and 0.963 | locus YJL115W, strain asf1, active compounds read low 0.997 | locus YJL129C, strain trk1, active compounds read low 0.98 | locus YJL134W, strain LCB3, active compounds read low 0.982 | locus YJL154C, strain vps35, active compounds read low 0.988 | locus YJL164C, strain tpk1, active compounds read low 1.01 | locus YJL166W, strain qcr8, active compounds read low 0.989 | locus YJL168C, strain set2, active compounds read low 0.996 | locus YJL187C, strain SWE1 (second series), active compounds read low 0.98 | locus YJL187C, strain SWE1, active compounds read low 1 | locus YJR043C, strain POL32, active compounds read low 1.03 | locus YJR066W, strain TOR1, active compounds read low 0.943
